NSD2 inh – NSD2 histone methyltransferase inhibitors, primary screen, biochemical, AlphaScreen, single concentration, set 2 | Histone-lysine N-methyltransferase NSD2 (Homo sapiens), O96028 | NSD2 peptide methylation, 120 min | inhibition, % at 12.5 µM | actives 0.54% (n = 310,000)
Glyco luc inh – increase of ERlucT glycosylation luciferase signal, primary screen, N-linked glycosylation inhibitor project, D54 ERlucT cells, luminescence, set 2; D54 ERlucT glycosylation luciferase reporter, 24 h; percent of 100 nM tunicamycin response; reporter increase, % at 12.5 µM; actives 0.23% (n = 360,000);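 active means mean luciferase reporter signal, scaled so untreated is 0 and the glycosylation-blocking control 100, at or above a set limit in every replicate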;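 further: luciferase carries N-glycosylation sites so blocking glycosylation raises the light; 0% = median of neutral control wells and 100% = median of 100 nM tunicamycin wells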
ATG4B inhibitor – ATG4B protease inhibitors, primary screen, biochemical, fluorescence, uHTS | inhibition, % at 8.33 µM | ATG4B cleavage of LC3-PLA2, NBD-HPC fluorescence, 1 h | actives 0.51% (n = 340,000) | Cysteine protease ATG4B (Homo sapiens), Q9Y4P1; in the data active means inhibition above about 40%
DSG3 Ab inh – inhibitors of pemphigus antibody binding to DSG3, primary screen, biochemical, bead-based, flow cytometry, scFv-GFP; Desmoglein-3 (Homo sapiens), P32926; DSG3-coupled beads, scFv-anti-DSG3-GFP binding; stronger effect = lower value; binding (percent of control), % at 10 µM; actives 0.48% (n = 310,000);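 active means binding more than 3 SD below its plate's average and above zero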;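 further: hits lower antibody fragment binding to DSG3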
Target sequence (P32926 whole entry, looked up, the tested form may be a part): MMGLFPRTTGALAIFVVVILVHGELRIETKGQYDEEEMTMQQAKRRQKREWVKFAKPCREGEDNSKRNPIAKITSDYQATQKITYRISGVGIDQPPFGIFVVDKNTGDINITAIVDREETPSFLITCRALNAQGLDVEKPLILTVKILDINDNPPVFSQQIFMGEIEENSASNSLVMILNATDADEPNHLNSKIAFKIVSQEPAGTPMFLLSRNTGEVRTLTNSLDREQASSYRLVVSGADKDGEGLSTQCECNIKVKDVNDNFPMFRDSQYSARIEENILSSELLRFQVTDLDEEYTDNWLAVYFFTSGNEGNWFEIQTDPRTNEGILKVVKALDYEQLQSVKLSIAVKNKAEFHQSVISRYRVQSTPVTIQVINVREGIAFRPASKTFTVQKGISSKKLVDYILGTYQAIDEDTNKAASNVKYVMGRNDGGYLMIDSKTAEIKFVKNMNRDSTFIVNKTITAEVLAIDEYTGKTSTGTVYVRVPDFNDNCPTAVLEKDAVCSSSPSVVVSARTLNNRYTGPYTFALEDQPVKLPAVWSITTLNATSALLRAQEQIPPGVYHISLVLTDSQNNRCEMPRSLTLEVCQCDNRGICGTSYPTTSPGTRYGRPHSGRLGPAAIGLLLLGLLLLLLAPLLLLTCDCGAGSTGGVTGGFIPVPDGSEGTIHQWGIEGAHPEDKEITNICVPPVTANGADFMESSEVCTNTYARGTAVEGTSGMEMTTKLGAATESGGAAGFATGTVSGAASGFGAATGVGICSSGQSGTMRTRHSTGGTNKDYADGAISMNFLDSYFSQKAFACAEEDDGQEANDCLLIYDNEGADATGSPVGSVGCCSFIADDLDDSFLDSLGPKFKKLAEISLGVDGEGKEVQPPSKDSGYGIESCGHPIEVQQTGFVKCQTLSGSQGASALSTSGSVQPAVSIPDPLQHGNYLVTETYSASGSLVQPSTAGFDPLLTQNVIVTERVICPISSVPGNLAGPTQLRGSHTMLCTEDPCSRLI
Vif inh – HIV Vif self-association inhibitors, primary screen, imaging, HEK293T, single point. inhibition, % at 7.49 µM. AID 602346, 2012. actives 0.35% (n = 340,000). HEK293T cells, Vif self-association by quenched fluorescence, 24 h; in the data active means inhibition above about 50%, passing the limit was not always enough
CaV13 FRET inh – Disruptors of the CACNA1D IQ motif to Ca2+-dependent inactivation inhibitor domain association, primary screening, Förster resonance energy transfer in intact living …; HEK cells, CFP/YFP FRET ICDI-IQ, plate reader, 10 min; percent FRET-ratio fall versus neutral wells; inhibition, % at 12.3 µM; actives 0.098% (n = 340,000);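 active means mean replicate inhibition of at least 30% and at least 1% of replicates passing that level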;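 further: 0% = median of the neutral control wells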
ATG4B conf – ATG4B protease inhibitors, retest, confirmation, biochemical, fluorescence, single concentration; actives 92% (n = 320); ATG4B protease fluorescent substrate cleavage assay; inhibition, % at 8.33 µM; shares compounds with ATG4B inhibitor; in the data active means inhibition above about 39%
PLA2 ctr – PLA2 enzyme inhibition, counter-screen for ATG4B inhibitor project, biochemical, single concentration, uHTS hits. shares compounds with ATG4B inhibitor. purified PLA2, NBD-C6-HPC fluorescence, 45 min. inhibition, % at 8.33 µM. actives 66% (n = 1,600). AID 588402, 2011
An asterisk follows results filed as active; nt = not tested or not shown. Shown are actives, neighbours in structure and some others; about 1.9% of the full set was active somewhere. Unless noted, no stated cut-off is given here; in the data, active means inhibition above about 50%; inactive means the rest.

SMILES	NSD2 inh	Glyco luc inh	ATG4B inhibitor	DSG3 Ab inh	Vif inh	CaV13 FRET inh	PLA2 ctr	others
CN1CCC(C2(O)c3ccccc3CSc3sccc32)CC1 (stereo not drawn)	6	-1	-3	94	2	-3	nt
O=C1CCCC2=C1C1(CCCCC1)N=C(Nc1nc3ccccc3o1)N2	4	47*	66*	nt	-2	-3	76*
S=c1[nH]nc(-c2ccccc2)n1/N=C/c1ccc(-c2ccccc2Cl)o1	nt	-14	42*	115	3	-8	58*
Cc1noc(/C=C/c2ccco2)c1S(=O)(=O)N1CCC(C(=O)N2CCc3ccccc3C2)CC1	nt	-5	73*	nt	-15	nt	75*
COC(=O)c1ccc(CSc2nc3ccccc3c(=O)n2-c2ccccc2)o1	1	6	65*	96	4	nt	73*
CCCC(=O)Nc1ccccc1NC(=O)CCC	-1	1	-11	102	nt	-3	nt
Cc1cc(O)c(CN(C)C)c2c1C(=O)/C(=C/c1ccco1)O2	8	-1	-6	101	-5	-66	nt
O=C(CCCOc1ccc(Cl)cc1Cl)N1CCc2ccccc2C1	0	0	50*	104	3	-7	51*
COc1ccc(CNC(=O)Cn2nc([N+](=O)[O-])c(Br)c2C)cc1OC	-3	2	7	91	-33	-4	nt
COc1ccc(C2SCC(C(=O)NCc3ccc(F)cc3)N2C(C)=O)cc1 (stereo not drawn)	nt	-1	-11	104	-8	1	nt
Clc1cccc(Cl)c1CNc1ccc(N2CCCC2)cc1	8	nt	43*	nt	nt	-19	42	ATG4B conf=64*
Cc1c(Cl)c([N+](=O)[O-])nn1CCCC(=O)N(Cc1ccccc1)Cc1ccccc1	0	-5	52*	92	-16	-13	60*
C=CCn1c(SCC(=O)c2ccccc2)nnc1-c1cc2ccccc2o1	0	0	62*	108	nt	-6	62*
CCCC1CCC2(CC1)CCC2OC(=S)Nc1cccc(Cl)c1 (stereo not drawn)	0	nt	nt	nt	nt	nt	nt
Cc1ccc(C)c(CSc2nnc(-c3cccs3)n2Cc2ccco2)c1	2	-3	83*	111	-9	-3	77*
COc1ccc(Nc2nc(C(C)(C)C)nc3c2nnn3Cc2ccccc2Cl)cc1OC	4	-1	-4	104	-1	-5	nt
Cc1ccc(S(=O)(=O)N2CCN(C(=O)CC(C)n3cncn3)CC2)cc1C (stereo not drawn)	-2	1	0	102	2	-5	nt
Cc1ccc(C(C)NC(=S)NCc2ccc(F)cc2)c(C)c1 (stereo not drawn)	-3	-4	44*	109	-1	-6	52*
CCN(Cc1ccc2c(c1)OCCO2)C(=O)CSc1nc(C)nc2sc(C)c(C)c12	0	1	47*	96	9	-16	68*
O=C1CC(c2ccccc2Cl)CC(O)=C1C=Nc1ccccc1 (stereo not drawn)	-5	-7	53*	114	nt	-9	53*
O=c1c2ccccc2nc(SCc2nnc(-c3ccccc3)o2)n1-c1ccccc1	-2	4	72*	105	-7	-8	73*
Cc1cc(C(=O)CSc2nnc(NCc3ccccc3)s2)c(C)n1C	3	15	3	96	11	-5	nt
COc1ccc(N/N=C(/C#N)S(=O)(=O)c2nsc(C)c2C#N)cc1	7	2	-3	nt	-1	-6	nt
O=C(Oc1c(-c2ccccc2)c(=O)n2c3c(cccc13)CC2)c1ccc(F)cc1	2	1	66*	nt	-4	-18	45	ATG4B conf=62*
COc1ccc2c(c1)[nH]c1c(N3CCN(Cc4ccc5c(c4)OCO5)CC3)ncnc12	nt	13	45*	100	-6	-4	58*
SMILES	NSD2 inh	Glyco luc inh	ATG4B inhibitor	DSG3 Ab inh	Vif inh	CaV13 FRET inh	PLA2 ctr	others
CN1/C(=C\C(=O)CSc2nnc(NCc3ccccc3)s2)C(C)(C)c2ccccc21	3	1	42*	140	-17	-3	38
Cc1ccc(CNS(=O)(=O)c2cccc3nsnc23)cc1	0	1	-6	95	3	0	nt
COc1cc(Br)cc2cc(C(=O)NCC3CCCO3)c(=O)oc12 (stereo not drawn)	1	2	-8	100	5	-6	nt
O=C(/C=C/c1ccc(S(=O)(=O)NCc2ccco2)cc1)NCc1cccc(Cl)c1	1	-3	52*	102	-6	-6	62*
O=C(N/N=C/c1cc(Br)c(Br)o1)C(O)c1ccccc1 (stereo not drawn)	15	2	6	87	15	-5	nt
CCc1ccc2c(c1)C(c1ccc([N+](=O)[O-])cc1)=NNC(c1ccc(C)cc1)=N2	0	-3	24	96	-7	-15	nt
O=C(O)CCn1cc(/C=C2\NC(=S)N(c3ccccc3)C2=O)c(-c2ccc(Br)cc2)n1	nt	1	5	95	-2	1	nt
N#CCCN(C(=O)CN1C(=O)NC2(CCCC2)C1=O)c1ccccc1F	0	2	-8	100	27	-4	nt
CCOc1ccc(C2=CS/C(=C(\C#N)c3nnc4n3CCCCC4)N2CC)cc1	8	-4	48*	101	-9	nt	42	ATG4B conf=72*
CC(C)CCC1(C)NC(=O)N(CC(=O)c2ccc[nH]2)C1=O (stereo not drawn)	nt	-2	-7	107	-4	-6	nt
COC(=O)Nc1ccc2c(c1)ncn2C1CCCCC1	-3	1	-3	102	-18	-4	nt
CCCCc1ccc(CC2S/C(=C(\C#N)C(=O)N3CCOCC3)N(c3ccccc3)C2=O)cc1 (stereo not drawn)	0	-2	-16	nt	5	-5	nt
C=CCNC(=O)COc1coc(CN2CCN(C(=O)c3ccco3)CC2)cc1=O	-2	3	-1	113	-1	-6	nt
CC(C)COc1ccc(CNC(=S)NCc2ccccc2)cc1	0	-3	64*	94	4	-12	76*

Compound activity: PubChem, several laboratories
